SARS 3CLpro inh-1 = SARS-CoV 3CLpro protease inhibitors, primary screen, biochemical, quenched FRET; Replicase polyprotein 1ab (Severe acute respiratory syndrome coronavirus), P0C6X7; recombinant SARS-CoV 3CLpro, quenched FRET peptide cleavage; inhibition, % at 6 µM; actives 0.14% (n = 290,000); AID 1706, 2009; in the data active = inhibition above about 12%
BJeLR viability = MLPCN primary cell-based screen for lethality selective to Ras in HRASV12 cells | AID 1554, 2009 | inhibition, % (no concentration beside the values) | BJeLR (HRASV12) viability, CellTiter-Glo ATP luminescence, 48 h | actives 0.17% (n = 300,000); in the data active = inhibition above about 50%
DUSP3 inh = VHR1 phosphatase inhibitors, primary screen, biochemical, absorbance, uHTS | actives 0.52% (n = 290,000) | Dual specificity protein phosphatase 3 (Homo sapiens), P51452 | inhibition, % at 13.3 µM | recombinant VHR phosphatase, pNPP absorbance; in the data active = inhibition above about 50%
Target sequence (P51452 whole entry, looked up): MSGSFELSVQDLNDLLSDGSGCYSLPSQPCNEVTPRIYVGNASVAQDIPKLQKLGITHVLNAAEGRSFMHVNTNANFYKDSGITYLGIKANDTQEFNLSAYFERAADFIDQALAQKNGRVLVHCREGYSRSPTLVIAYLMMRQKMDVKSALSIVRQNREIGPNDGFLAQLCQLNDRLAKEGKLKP
PrPC surface inh = inhibitors of human cell surface prion protein PrPC, primary screen, cell-based, TR-FRET. AID 720596, 2013. actives 0.43% (n = 370,000). inhibition, % at 13.8 µM. TR-FRET read-out. Major prion protein (Homo sapiens), P04156; in the data active = inhibition above about 24%; note: 0% = median of the test wells and 100% = reference compound wells
SARS 3CLpro inh-2 = confirmation of SARS coronavirus 3C-like protease inhibitors, retest, confirmation, biochemical | QFRET protease activity assay, 3CLpro | actives 36% (n = 380) | AID 1879, 2009 | shares compounds with SARS 3CLpro inh-1 | inhibition, % at 6 µM; in the data active = inhibition above about 13%
Numbers without * were called inactive; x = no result given. Sampled rows, rich in hits. Any-hit rate of the full collection: about 1.1%.

SMILES | SARS 3CLpro inh-1 | BJeLR viability | DUSP3 inh | PrPC surface inh | SARS 3CLpro inh-2
Clc1ccccc1Nc1nc(-c2cccnc2)cs1 | 13.9* | 1.3 | -13.6 | 1.1 | 10.9
COCCNC(=O)C1(C)CCN(C(=O)c2ccc(SC(F)(F)F)cc2)C1 (stereo unspecified) | x | x | x | -7.4 | x
COc1cccc(OC)c1OCCCN1CCC(Cc2ccccc2)CC1 | 3.0 | 27.4 | -3.8 | -0.1 | x
O=C(Cc1ccc(Cl)cc1)NCCCn1ccnc1 | 4.7 | 0.7 | -1.8 | -3.9 | x
Cc1ccc(C)c(N2CCN(C(=O)CCS(=O)(=O)c3ccc4c(c3)NC(=O)C(C)S4)CC2)c1 (stereo unspecified) | 12.9* | -7.4 | -6.0 | 0.7 | 3.4
N#Cc1c(-c2ccccc2)nc(SCC(=O)Nc2ccc(OC(F)(F)Cl)cc2)[nH]c1=O | 16.2* | 7.3 | x | 17.5 | 0.5
Cc1ccccc1CS(=O)(=O)Cc1ccc(C(=O)Nc2cccc(Cl)c2F)o1 | x | x | x | -2.4 | x
O=C(Cn1nnc2ccccc21)c1ccc(Cl)cc1 | 34.7* | 2.1 | 9.5 | -0.4 | 35.0*
COc1cccc2c1cc1c(=O)n(CC(=O)NCCCN3CCCCC3)nc(C)n12 | 2.0 | -15.4 | 27.4 | x | x
CC(C)(C)c1ccc(NC(=O)CSc2n[nH]c(=O)n2-c2cccnc2)cc1 | 12.2* | 9.6 | -4.4 | 5.3 | -3.2
COc1ccc(C)cc1NC(=O)CSc1nc2scc(C)c2c(=O)[nH]1 | 12.8* | 4.5 | -7.2 | 13.6 | 2.8
C/C(=N\N=C(/N)SC1CC(=O)N(c2cccc(Cl)c2)C1=O)c1cccs1 (stereo unspecified) | 13.1* | 5.1 | 21.9 | 4.6 | 2.2
COCCN(C(=O)CSc1n[nH]c(-c2ccccc2)n1)c1c(N)n(CC(C)C)c(=O)[nH]c1=O | x | 7.5 | x | 8.0 | x
Cc1cccc(CC(=O)NCCS(=O)(=O)N2CCN(c3ccccc3)CC2)c1 | x | x | x | -2.7 | x
Cc1cccc(OCCC(=O)Nc2ccc(C)c(S(=O)(=O)N3CCOCC3)c2)c1 | x | x | x | 3.4 | x
Cc1nc(-c2ccc(S(=O)(=O)N3CCN(c4ccccc4)CC3)cc2)co1 | 12.4* | 7.8 | -9.7 | -4.1 | 1.7
O=C(Nc1ccc2nc3n(c(=O)c2c1)CCCCC3)c1cc([N+](=O)[O-])ccc1F | 6.3 | 8.0 | 6.5 | -25.8 | x
COC(=O)c1cc(-c2ccccc2)sc1N | 51.2* | 1.4 | 13.3 | -1.5 | 3.5
O=C(CSc1ccc(F)cc1)Nc1ccc2c(c1)C(=O)NC2=O | 12.9* | -8.1 | 20.6 | -6.0 | 1.2
CCOC(=O)c1oc2nc(CC(C)C)c3c(c2c1N)CCCC3 | 13.3* | -4.5 | 3.5 | -5.7 | 3.1
O=C(OCc1cn([C@@H]2CN(C(=O)C3CCCCC3)[C@@H](c3ccc(Cl)cc3)C[C@H]2O)nn1)c1ccccc1 | x | x | x | 1.6 | x
CCn1nc(-c2ccccc2)nc2c(=O)n(C)c(=O)nc1-2 | 16.8* | 0.5 | 31.2 | x | 36.6*
CCc1cc(C(=O)c2ccc(C)cc2)c(NC(=O)CCl)s1 | 19.5* | -5.2 | -4.5 | -12.8 | 44.2*
O=C(O)C1CC(=O)N(c2ccc(F)cc2)C1 (stereo unspecified) | -1.9 | -17.7 | 10.9 | -2.8 | x
O=C(NCCn1cccn1)C1CCC(=O)N(CCc2ccc(Cl)cc2)C1 (stereo unspecified) | -1.8 | 0.3 | 10.7 | -3.6 | x
SMILES | SARS 3CLpro inh-1 | BJeLR viability | DUSP3 inh | PrPC surface inh | SARS 3CLpro inh-2
CCOc1ccc(N(Cc2cc3ccc(C)cc3[nH]c2=O)S(=O)(=O)c2ccccc2)cc1 | 13.0* | -6.5 | 29.8 | -5.8 | 6.4
CN1CCN2c3ccc(N)cc3CC3(C(=O)NC(=O)NC3=O)C2C1 (stereo unspecified) | 21.9* | -9.4 | 16.5 | 2.0 | 62.9*
CCN(CC)CCCN1C(=O)C2=C(C1=O)C1N(C)c3ccccc3[C@@]13C[C@@H](CO)N(C(=O)CCC(=O)OC)C3=N2 (stereo partly specified) | x | x | x | -4.9 | x
CC(=O)Oc1ccc(C23c4ccccc4C2(OC(C)=O)c2cc(OC(C)=O)ccc23)cc1 (stereo unspecified) | x | x | x | -23.5 | x
Cc1ccc(S(=O)(=O)/C(=C/Cl)NC(=O)c2ccccc2)cc1 | 16.2* | -2.9 | -0.5 | -3.5 | 23.1*
COc1cccc(C(C(=O)NCC2CCCO2)N(C(=O)Cn2nnc3ccccc32)c2ccc(NC(C)=O)cc2)c1 (stereo unspecified) | 30.5* | 6.0 | 27.7 | 6.9 | 33.8*
NC(=O)C1CCN(C(=S)c2ccc(-c3ccc(Br)cc3)o2)CC1 | 2.3 | 5.8 | 27.0 | -6.3 | x
Cc1ccc(-c2n[nH]c(=S)n2/N=C/C=C/c2ccccc2[N+](=O)[O-])cc1 | 9.9 | 0.1 | 21.8 | -3.4 | x
CC(C)(C)c1ccc(-n2ncc3c2CCCC3NC(=O)c2ccncc2)cc1 (stereo unspecified) | 2.4 | 19.9 | 9.6 | -3.7 | x
CC(=O)N1c2ccc(S(=O)(=O)N3CCCC(C(=O)NCc4ccccc4Cl)C3)cc2CC1C (stereo unspecified) | -0.9 | -6.9 | 9.1 | 3.9 | x
CCOC(=O)N1CCN(S(=O)(=O)c2c(C(=O)N3CCCCC3)c(C)n(C)c2C)CC1 | 0.5 | 15.8 | 5.5 | -0.9 | x
O=C(Cc1c(F)cccc1Cl)NCCCn1ccnc1 | 38.2* | -2.1 | 13.0 | -5.1 | -5.3
COc1ccccc1/C=C1\SC(=S)N(CCC(=O)NNC(=O)c2ccccc2OC)C1=O | 14.2* | -4.9 | 21.4 | 0.3 | 0.2
N#CCc1ccc(NC(=O)/C=C/c2ccc([N+](=O)[O-])o2)cc1 | 3.3 | 100.7* | 4.8 | x | x
CC(C)CN1C(=O)C[C@]2(C(=O)N(C)c3ccc(NS(=O)(=O)C4CCCCC4)cc32)C1c1ccccc1 (stereo partly specified) | x | x | x | -8.6 | x
Cc1ccccc1NC1=C/C(=N\S(=O)(=O)c2ccc(C(=O)O)cc2)c2ccccc2C1=O | 15.8* | 15.1 | 22.4 | -23.9 | 10.3
COC(=O)C1=C(C)N(Cc2ccc(C(F)(F)F)cc2)C(=NCc2ccccc2C(F)(F)F)NC1c1ccccc1C(F)(F)F (stereo unspecified) | x | x | x | -6.8 | x
Cc1cc(NC(=O)COn2nnc3ccc(S(C)(=O)=O)cc32)ccc1Br | 23.6* | -1.3 | 8.7 | 0.1 | 30.9*
Cc1ccc(C(=O)C2=C(O)C(=O)N(Cc3cccnc3)C2c2ccc(OC(C)C)cc2)o1 (stereo unspecified) | 12.6* | 5.1 | -19.7 | 2.3 | -7.2
C[C@H]1COc2cc(Br)ccc2S(=O)(=O)N1Cc1cn(Cc2ccco2)nn1 | x | x | x | 1.8 | x
O=C(O)c1ccc(/C=N/NC(=O)c2ccc3c(c2)OCCO3)cc1 | -0.1 | 0.2 | -18.0 | 5.1 | x
O=C(CSc1nnc(SCc2cccc3ccccc23)s1)Nc1ccc(Oc2ccccc2)cc1 | x | x | x | 1.2 | x
